Measured values from PubChem BioAssay (Tox21).
Several values for one entry are separate records, joined by “and”; a condition that tells them apart may be missing. Equal values may be shown once. Inconclusive results are not listed. More than one record can exist for a structure, and the calls need not agree. Activity calls are given as the source filed them. Unless noted, the call rests on the fitted dose curve; in most records, active means well fitted curve in the direction sought with a large enough effect in the repeat runs; inconclusive means weak or mixed curves; inactive means no such curve, though single readings can be large; an effect the other way counts as inactive or inconclusive.

Columns and labels:
[1] = molecular target: Thyrotropin receptor (Homo sapiens) (UniProt P16473); assay: qHTS assay to identify small molecule antagonists of the thyroid stimulating hormone receptor (TSHR) signaling pathway (AID 1259385; calls by dose curve; further: nearly all actives have a fitted effect of over 20% in size)
Method in brief: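 TSHR-HEK293 cells (800/well) plated 18 h, then compounds with Ro20-1724 and TSH at 1.5 ng/mL final, 30 min at room temperature. cAMP quantified by HTRF (cAMP-d2/anti-cAMP-cryptate, 1 h); 15 concentrations in triplicate.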

[2] = qHTS assay to identify small molecule agonists of the estrogen receptor alpha (ER-alpha) signaling pathway in the presence of an antagonist - cell viability counter screen (AID 1259386);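 further: series mostly up to about 92 µM; cells exposed to compounds for 22 h at 37 °C before the viability read; nearly all actives have a fitted effect of over 30% in size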
Method in brief: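 Steps: 5-day stripped-FBS culture; seed and incubate 24hr; add ICI-182,780 (10.0nM final); pin 15-point compound titration; incubate 22hr at 37C; add CellTiter-Fluor at 21hr; read fluorescence.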

[3] = molecular target: Progesterone receptor (Homo sapiens) (UniProt P06401); assay: qHTS assay to identify small molecule antagonists of the progesterone receptor (PR) signaling pathway (AID 1346795; active means well fitted inhibition curve with a large enough effect in the signal ratio in the repeat runs, not every such curve was filed as active; the % refers to the signal ratio; further: potency means the concentration at half of the fitted maximal effect)
Method in brief: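 Screening used a GripTite HEK293T line with PR-responsive UAS-beta-lactamase. Cells were challenged with compound in the presence of 1 nM R5020 final for 16 hr at 37C; B/G FRET substrate, 2 hr room temperature, fluorescence.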

[4] = qHTS assay to identify small molecule antagonists of the progesterone receptor (PR) signaling pathway - cell viability counter screen (AID 1346798); further: series mostly up to about 92 µM; nearly all actives have a fitted effect of over 50% in size
Method in brief: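 Measures cytotoxicity in parallel with the PR antagonist reporter read: HEK293T PR-UAS-bla cells get compound and R5020 for 16 hr, and remaining viable cells are quantified by CellTiter-Glo luminescence.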

[5] = qHTS assay to identify small molecule agonists of the progesterone receptor (PR) signaling pathway - cell viability counter screen (AID 1346799; calls by dose curve; further: nearly all actives have a fitted effect of over 45% in size)
Method in brief: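 Using the same plates as the PR reporter screen, HEK293T PR-UAS-bla cells received compounds for 16 hr at 37C and were then lysed with CellTiter-Glo; luminescence was read 30 min later at room temperature.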

[6] = qHTS assay to identify small molecule antagonists of the TGF-beta/Smad signaling pathway - cell viability counter screen (AID 1346824); further: nearly all actives have a fitted effect of over 50% in size
Method in brief: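 SBE-bla HEK 293T cells, incubated overnight, then compound plus 0.25 ng/mL TGF-beta1 (stock added) for 5 hr at 37 C. Viability was read in the same wells by CellTiter-Glo luminescence after 30 min at room temperature.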

[7] = qHTS assay to identify small molecule agonists of the TGF-beta/Smad signaling pathway - cell viability counter screen (AID 1346829); further: top concentration of the series differs between compounds; nearly all actives have a fitted effect of over 45% in size
Method in brief: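 Cytotoxicity counter screen: CellTiter-Glo luminescence (30 min, room temperature) measured in the SBE-bla HEK 293T reporter wells after 5 hr compound treatment at 37 C and the 2 hr substrate step.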

[8] = qHTS assay to identify small molecule agonists of the TGF-beta/Smad signaling pathway (AID 1346859; active means well fitted activation curve with a large enough effect in the signal ratio in the repeat runs, not every such curve was filed as active; the % refers to the signal ratio; further: series mostly up to about 77 µM)
Method in brief: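 Beta-lactamase reporter activity downstream of Smad binding elements was measured in stably transfected HEK 293T cells; compounds were incubated for 5 hr, substrate for 2 hr at room temperature.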

[9] = molecular target: Thyrotropin-releasing hormone receptor (Homo sapiens) (UniProt P34981); assay: qHTS assay to identify small molecule antagonists of the thyrotropin-releasing hormone receptor (TRHR) signaling pathway (AID 1346877; active means well fitted inhibition curve with a large enough effect in the repeat runs, not every such curve was filed as active; further: series mostly up to about 51 µM)
Method in brief: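 Human TRHR in HEK293 cells; inhibition of the intracellular calcium rise triggered by 1 nM TRH was followed by fluorescence over 3 min. Compounds were run at 15 concentrations, three replicates each.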

[10] = molecular target: Thyrotropin-releasing hormone receptor (Homo sapiens) (UniProt P34981); assay: qHTS assay to identify small molecule agonists of the thyrotropin-releasing hormone receptor (TRHR) signaling pathway (AID 1346891; calls by dose curve;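 further: HEK293 cells expressing TRHR with calcium dye readout; series mostly up to about 58 µM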)
Method in brief: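 Overnight-plated (18 h, 37 °C, 5% CO2) TRHR-Hek293 cells; 2 h calcium dye at 37 °C; compound in DMSO; 3-min kinetic fluorescence read.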

[11] = Human pregnane X receptor (PXR) small molecule agonists, qHTS cell viability counter screen (AID 1346977); further: nearly all actives have a fitted effect of over 50% in size; further: potency means the concentration at half of the fitted maximal effect
Method in brief: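 After a 5hr pre-incubation, PXR-Luc HepG2 cells received compounds plus positive control in DMSO and were kept 24hr at 37C. Cell viability was quantified by fluorescence from CellTiter-Fluor added for the final hour.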

[12] = Caspase-3/7 induction in HepG2 cells by small molecules, qHTS assay (AID 1346978); further: nearly all actives have a fitted effect of over 15% in size
Method in brief: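 Wild-type HepG2 cells, 2,000/well, settled 5 hr at 37 C and 5% CO2, then compound-treated for 17 hr; caspase-3/7 activity read by luminescent Caspase-Glo 3/7 after 30 min at room temperature.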

[13] = Caspase-3/7 induction in CHO-K1 cells by small molecules, qHTS cell viability counter screen (AID 1346979); further: nearly all actives have a fitted effect of over 35% in size; further: potency means the concentration at half of the fitted maximal effect
Method in brief: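 Multiplexed with Caspase-Glo 3/7 in CHO-K1 cells, this counter screen added CellTiter-Fluor after 16hr of compound exposure and recorded fluorescence 1hr later.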

[14] = Caspase-3/7 induction in CHO-K1 cells by small molecules, qHTS assay (AID 1346980); further: nearly all actives have a fitted effect of over 15% in size
Method in brief: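 Wild-type CHO-K1 cells exposed to compounds for 17hr at 37 C, 5% CO2. Caspase-3/7 activity then measured by Caspase-Glo 3/7 luminescence after 30min at room temperature.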

[15] = Caspase-3/7 induction in HepG2 cells by small molecules, qHTS cell viability counter screen (AID 1346981); further: nearly all actives have a fitted effect of over 30% in size; further: potency means the concentration at half of the fitted maximal effect
Method in brief: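 The parent HepG2 line is plated at 2,000 cells per well and rested 5 hr before compound pinning from DMSO stocks. Following a 16-hr treatment at 37 C, a fluorogenic live-cell substrate (CellTiter-Fluor) reports viability after 1 hr.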

[16] = molecular target: Nuclear receptor subfamily 1 group I member 2 (Homo sapiens) (UniProt O75469); assay: Human pregnane X receptor (PXR) small molecule agonists, qHTS assay (AID 1346982); further: nearly all actives have a fitted effect of over 35% in size; further: potency means the concentration at half of the fitted maximal effect
Method in brief: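 After plating in 5% charcoal-stripped FBS and a 5 hr rest, PXR-Luc HepG2 cells received compounds in DMSO. Following 24 hr at 37 C, ONE-Glo was added and light output read.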

[17] = molecular target: Progesterone receptor (Homo sapiens) (UniProt P06401); assay: qHTS assay to identify small molecule agonists of the progesterone receptor (PR) signaling pathway (AID 1346784; calls by dose curve; further: nearly all actives have a fitted effect of over 30% in size)
Method in brief: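 Seed PR-UAS-bla HEK 293T cells (2% charcoal-stripped FBS), incubate 6 hr at 37C; add compounds in DMSO, 16 hr at 37C; add LiveBLAzer B/G substrate, 2 hr RT; read fluorescence intensity.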

[18] = molecular target: Nuclear receptor subfamily 1 group I member 2 (Homo sapiens) (UniProt O75469); assay: CYP3A4 induction through human pregnane X receptor (PXR) by small molecules, qHTS assay (AID 1346984); further: nearly all actives have a fitted effect of over 40% in size
Method in brief: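 Human PXR activation is tracked via CYP3A4 promoter-luciferase in DPX-2 (HepG2) cells. Compounds treat cells for 24hr at 37C, and luminescence is read after One-Glo.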

[19] = molecular target: Nuclear receptor subfamily 1 group I member 2 (Homo sapiens) (UniProt O75469); assay: Human pregnane X receptor (PXR) activation by small molecules, qHTS assay (AID 1346985); further: nearly all actives have a fitted effect of over 40% in size
Method in brief: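 DPX-2 cells (HepG2 co-transfected with a PXR response element and a CYP3A4-promoter luciferase construct) were seeded at 2,000 per well, rested 5 hr at 37C, then exposed to DMSO-dissolved compounds for 24 hr. Activation was read as luciferase luminescence.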

Measured: Potency

Progesterone receptor (Homo sapiens), sequence (P06401 whole entry, looked up): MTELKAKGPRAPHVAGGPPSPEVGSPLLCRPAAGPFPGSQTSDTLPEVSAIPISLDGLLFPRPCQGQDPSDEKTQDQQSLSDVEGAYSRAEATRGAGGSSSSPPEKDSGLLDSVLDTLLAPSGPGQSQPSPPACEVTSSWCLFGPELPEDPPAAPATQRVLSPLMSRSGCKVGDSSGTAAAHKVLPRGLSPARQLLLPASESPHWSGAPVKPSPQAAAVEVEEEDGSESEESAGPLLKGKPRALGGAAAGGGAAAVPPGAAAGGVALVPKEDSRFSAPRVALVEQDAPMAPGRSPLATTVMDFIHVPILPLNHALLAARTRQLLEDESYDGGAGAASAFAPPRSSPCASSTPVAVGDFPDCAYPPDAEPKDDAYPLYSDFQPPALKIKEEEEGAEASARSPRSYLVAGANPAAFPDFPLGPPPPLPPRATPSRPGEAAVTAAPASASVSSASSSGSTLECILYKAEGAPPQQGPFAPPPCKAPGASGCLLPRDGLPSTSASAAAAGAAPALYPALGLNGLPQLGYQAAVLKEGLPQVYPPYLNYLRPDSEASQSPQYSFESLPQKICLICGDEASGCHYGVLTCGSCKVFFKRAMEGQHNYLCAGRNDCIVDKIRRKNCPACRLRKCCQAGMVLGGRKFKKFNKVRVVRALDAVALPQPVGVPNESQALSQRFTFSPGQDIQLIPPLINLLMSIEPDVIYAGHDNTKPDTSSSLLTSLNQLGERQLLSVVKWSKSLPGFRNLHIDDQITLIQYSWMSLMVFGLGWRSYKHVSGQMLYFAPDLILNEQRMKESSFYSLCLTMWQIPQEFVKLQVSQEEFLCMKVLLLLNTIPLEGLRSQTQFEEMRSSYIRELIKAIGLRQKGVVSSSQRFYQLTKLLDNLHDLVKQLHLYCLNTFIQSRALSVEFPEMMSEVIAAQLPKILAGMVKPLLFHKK
Thyrotropin-releasing hormone receptor (Homo sapiens), sequence (P34981 whole entry, looked up): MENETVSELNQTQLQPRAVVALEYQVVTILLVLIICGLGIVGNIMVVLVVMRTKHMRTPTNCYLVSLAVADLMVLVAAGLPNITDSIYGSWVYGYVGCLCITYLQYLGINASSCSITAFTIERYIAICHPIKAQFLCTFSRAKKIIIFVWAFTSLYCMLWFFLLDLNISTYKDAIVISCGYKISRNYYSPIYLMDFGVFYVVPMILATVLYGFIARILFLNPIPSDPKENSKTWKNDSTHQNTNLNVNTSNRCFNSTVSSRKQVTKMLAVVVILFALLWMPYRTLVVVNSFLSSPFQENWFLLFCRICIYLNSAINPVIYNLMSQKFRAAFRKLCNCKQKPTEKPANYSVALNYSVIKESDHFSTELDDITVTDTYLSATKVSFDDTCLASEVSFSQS
Thyrotropin receptor (Homo sapiens), sequence (P16473 whole entry, looked up): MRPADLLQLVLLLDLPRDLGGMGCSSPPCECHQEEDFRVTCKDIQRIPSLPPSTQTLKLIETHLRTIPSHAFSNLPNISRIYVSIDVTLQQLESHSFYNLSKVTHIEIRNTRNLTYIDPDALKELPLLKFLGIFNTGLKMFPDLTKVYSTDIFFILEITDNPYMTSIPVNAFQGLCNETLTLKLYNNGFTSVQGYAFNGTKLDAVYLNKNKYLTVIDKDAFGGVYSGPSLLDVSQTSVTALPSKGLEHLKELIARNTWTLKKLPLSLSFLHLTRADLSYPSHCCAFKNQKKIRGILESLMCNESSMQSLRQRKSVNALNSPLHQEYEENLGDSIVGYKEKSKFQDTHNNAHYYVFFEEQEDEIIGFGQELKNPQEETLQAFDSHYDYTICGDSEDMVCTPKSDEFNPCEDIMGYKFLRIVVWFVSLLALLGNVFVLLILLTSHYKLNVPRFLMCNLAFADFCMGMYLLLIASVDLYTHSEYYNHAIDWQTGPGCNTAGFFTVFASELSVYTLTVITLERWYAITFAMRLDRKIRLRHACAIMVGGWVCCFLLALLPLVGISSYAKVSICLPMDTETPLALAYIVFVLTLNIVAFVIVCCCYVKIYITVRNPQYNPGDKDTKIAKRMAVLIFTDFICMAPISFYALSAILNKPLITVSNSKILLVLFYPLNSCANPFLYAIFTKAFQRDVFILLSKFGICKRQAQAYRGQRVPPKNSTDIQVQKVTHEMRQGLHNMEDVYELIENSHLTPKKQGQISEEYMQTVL
Nuclear receptor subfamily 1 group I member 2 (Homo sapiens), sequence (O75469 whole entry, looked up): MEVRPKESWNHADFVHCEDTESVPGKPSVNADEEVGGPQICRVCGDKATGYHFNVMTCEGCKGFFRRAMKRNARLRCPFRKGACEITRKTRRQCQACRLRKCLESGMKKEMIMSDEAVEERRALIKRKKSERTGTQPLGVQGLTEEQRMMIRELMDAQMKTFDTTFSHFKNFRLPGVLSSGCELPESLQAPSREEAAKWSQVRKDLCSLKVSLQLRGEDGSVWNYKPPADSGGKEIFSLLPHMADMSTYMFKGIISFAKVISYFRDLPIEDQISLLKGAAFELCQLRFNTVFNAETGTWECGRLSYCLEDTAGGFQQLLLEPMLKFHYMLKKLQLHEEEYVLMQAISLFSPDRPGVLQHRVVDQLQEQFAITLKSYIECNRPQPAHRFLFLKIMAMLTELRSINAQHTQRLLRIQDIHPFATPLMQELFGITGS

O=P(O)(O)CCCl
not listed: [17] | [18] | [19]
inactive: all other assays above

c1ccc(NNc2ccccc2)cc1
inactive and 48.6 µM (active): [16]
not listed: [17] | [18] | [19]
inactive: all other assays above

CCOc1cc(C=O)ccc1O
not listed: [11] | [17] | [18] | [19]
inactive: all other assays above

CC(O)CCO (stereo not given)
not listed: [11] | [16] | [18] | [19]
inactive: all other assays above

CCCCCc1cc(O)cc(O)c1
active: [3] 68.9 µM and 21.7 µM | [15] 48.6 µM | [16] 61.4 µM and 30.6 µM
not listed: [4] | [5] | [11] | [13] | [18] | [19]
inactive: all other assays above

OCC(O)CO
not listed: [3] | [16] | [17]
inactive: all other assays above

CN(C)c1ccc(C(=O)c2ccc(N(C)C)cc2)cc1
active: [3] 27.3 µM | [11] 54.5 µM | [13] 24.3 µM | [15] 48.6 µM | [16] 48.1 µM and 17.2 µM
inactive: [1] | [17] | [5] | [6] | [7] | [8] | [9] | [14]

C=CCc1ccc(OC)cc1
not listed: [2] | [18] | [19]
inactive: all other assays above
